Out of some 13,000 compounds screened, about 3,200 (25%) showed an effect of 50% or more. The list shows a part of the results.
Each molecule was assayed on P. falciparum stage V gametocytes. Settings: 48 h, 5 µM; inhibitor.
Design: BacTiter-Glo ATP luminescence viability of purified stage V gametocytes in 384-well plates, per cent inhibition versus DMSO

Compound | % Inhibition
Nc1cccc(-c2ccc3ccnc(N)c3c2)c1 [TCMDC-136762] | 21.07%
O=C(/C=C/c1ccc(Cl)c(Cl)c1)NCCCCCN1CCC(NC(=O)Nc2ccccc2Cl)CC1 [TCMDC-135710] | -61.78%
CC(C)CC(=O)NC1CCN(Cc2c(-c3cccs3)nc3ccccc3c2C(=O)N[C@@H](C)C2CCCCC2)CC1 [TCMDC-141791] | -23.57%
CCC(C(=O)Nc1ccccc1)n1nc(-c2ccc(C)c(S(=O)(=O)N3CCCCC3)c2)ccc1=O (stereo not drawn) [TCMDC-124712] | -71.76%
COc1ccc2ccccc2c1C=NNc1ccnc2cc(Cl)ccc12 [TCMDC-123949] | -70.44%
CS(=O)(=O)CCNCc1nc(-c2ccc3ncnc(Nc4ccc(OCc5cccc(F)c5)c(Cl)c4)c3c2)cs1 [TCMDC-138499] | -12.17%
O=C(/C=C/c1ccc(Cl)cc1)NCCCCCN1CCCN(C(=O)Nc2ccc(F)c(Cl)c2)CC1 [TCMDC-136101] | -6.119%
O=C(/C=C/c1ccc(Cl)c(Cl)c1)N1CCC(CN2CCC(c3c[nH]c4ccc(O)cc34)CC2)CC1 [TCMDC-139786] | 94.36%
CCc1c(CCNCCCCCCNC(C)Cc2ccc3c(c2CC)OCO3)ccc(OC)c1OC (stereo not drawn) [TCMDC-132052] | 111%
N#Cc1cccc(NC(=O)Nc2cccc(-c3ccc(-c4nc5ccc(C(F)(F)F)cc5[nH]4)cc3)c2)c1 [TCMDC-133191] | -49.97%
O=C(COc1ccccc1)Nn1cnc2ccccc21 [TCMDC-124536] | 15.87%
COc1ccc(CC(Cc2ccc(OC)cc2)NCC(O)c2cccc(Cl)c2)cc1 (stereo not drawn) [TCMDC-131543] | 12.1%
CC(NC(=O)c1ccc(O)c(-c2ccc(Cl)c(Cl)c2)c1)C(=O)NC1CCCCC1 (stereo not drawn) [TCMDC-140823] | 42.42%
COc1cc2nc(Nc3ccc4c(cnn4Cc4ccccc4)c3)nc(Nc3ccc4c(cnn4Cc4ccccc4)c3)c2cc1OC [TCMDC-138020] | 106.8%
Cc1cccc2nc(-c3ccc(-c4cccc(CN5CCC(CCN6CCCCC6)CC5)c4)s3)[nH]c12.O=C(O)C(F)(F)F [TCMDC-133923] | 107.3%
CCOc1cc(CC)ccc1C1CCN(CCN2CCC(CNC(=O)c3ccc(-c4ccc(C#N)cc4)cc3)CC2)CC1 [TCMDC-138847] | 107.7%
O=S(=O)(c1ccc(NC(=S)NN=Cc2ccccn2)cc1)N1CCCCC1 [TCMDC-125787] | 60.8%
COc1cc(NC(=O)Nc2ccc(Br)cc2C(=O)Nc2ccc(Br)cc2)cc(OC)c1OC [TCMDC-139733] | 85.99%
Cc1cccc2nc(-c3ccc(-c4ccc(CN5CCN(c6ccc(C#N)cn6)CC5)cc4)s3)[nH]c12.O=C(O)C(F)(F)F [TCMDC-133116] | 1.839%
CCN(CC)S(=O)(=O)c1ccc(C(C)NC(=O)c2ccccc2COc2ccccc2)cc1 (stereo not drawn) [TCMDC-125332] | 39.64%
O=C(Nc1ccc(OC2CCN(Cc3ccccc3)CC2)c(Cl)c1)c1ccsc1 [TCMDC-133989] | 12.12%
Cc1ccc2nc(C)cc(NN=Cc3cccc(Cl)c3)c2c1 [TCMDC-142063] | 87.16%
CCCCc1ccc(NC(=O)Nc2cccc(CCNCc3ccccc3)c2)cc1 [TCMDC-141911] | -36.83%

Compound | % Inhibition
CN1CCN(Cc2cc(NC(=O)c3ccc(-c4ccc(Cl)cc4Cl)cc3)ccc2-c2ccccc2)CC1 [TCMDC-138839] | 21.61%
COc1ccc(Nc2ncc3c(-c4cccc(NC(=O)c5ccc(N)cc5)c4)c[nH]c3n2)cc1OC [TCMDC-135250] | -78.65%
Fc1cccc(COc2ccc(Nc3ncnc4sc(C#CCNC5CCCC5)cc34)cc2Cl)c1 [TCMDC-138786] | -17.57%
COc1cc(F)c2ncc(Cl)c([C@@H](O)CN3CCC(NCc4cc5c(cn4)OCCO5)CC3)c2c1 [TCMDC-135475] | 41.87%
Cc1cc(-c2ccc(Cl)cc2)c2c(N)c(C(=O)Nc3ccc(F)cc3)sc2n1 [TCMDC-124117] | 40.98%
COCCN1CCC(C(=O)NCC(C)(C)c2nc(-c3ccc(Br)c(O)c3)c(-c3ccncc3)[nH]2)CC1 [TCMDC-140792] | 8.912%
Cc1cc(-c2ncc[nH]2)ccc1-c1ccc(C(=O)N2CCc3cc4c(cc32)C2(CCN(C)CC2)CO4)cc1 [TCMDC-139079] | -8.812%
CCCCCOc1ccc(C=NNc2nc(-c3ccccc3)cc(=O)[nH]2)cc1 [TCMDC-124237] | 29.87%
c1ccc2sc(-c3csc(Nc4ccncc4)n3)nc2c1 [TCMDC-135159] | -15.83%
Clc1cccc(C=NNc2nc(Nc3ccccc3)nc(Nc3ccccc3)n2)c1 [TCMDC-125798] | 24.55%
CCOc1cc(C(=O)NCCCN2CCCCC2C)ccc1-c1nc2ccc(Cl)cc2[nH]1 (stereo not drawn) [TCMDC-140915] | 4.733%
O=C(Nc1cccc(-c2ccc(NCCCN3CCCC3)nc2)c1)c1ccccc1 [TCMDC-134145] | 39.43%
COC(=O)c1ccc(NC(=O)c2ccc(CCN3CCC(c4nc(COCC(F)(F)F)c(-c5ccc(F)cc5)o4)CC3)cc2)cc1 [TCMDC-138133] | -17.07%
COc1ccc2ncc(F)c(CCN3CCC(NCc4cnc5c(c4)NC(=O)CS5)CC3)c2c1 [TCMDC-134490] | 87.27%
COc1cc(C(=O)N2CCOC(CCN3CCC[C@H]3C(=O)Nc3ccccc3)(c3ccc(Cl)c(Cl)c3)C2)cc(OC)c1OC (stereo partly drawn) [TCMDC-135571] | 90.6%
O=C(Nc1cccc(CN2CCCN(Cc3ncc[nH]3)CC2)c1)c1ccc(Cl)c(Cl)c1 [TCMDC-141833] | -19.06%
COc1cc2nc(N(C)C)nc(Nc3ccc(OCc4ccccc4)cc3)c2cc1OC [TCMDC-137183] | 59.63%
O=C(Nc1cccc(-c2nn3ncccc3c2-c2ccnc(Nc3ccccc3)n2)c1)c1c(F)cccc1F [TCMDC-134631] | -2.939%
CC(C)NCc1ccc(-c2ccc(-c3nc4cc(C(F)(F)F)ccc4[nH]3)s2)cc1.O=C(O)C(F)(F)F [TCMDC-132745] | -79.18%
O=C(C1CCN(C(c2ccccc2)c2ccc(Cl)c(Cl)c2)CC1)N1CC=CC1 (stereo not drawn) [TCMDC-135516] | -15.6%
O=C(O[C@H]1CN[C@H](C#Cc2cc3c(Nc4ccc(OCc5cccc(F)c5)c(Cl)c4)ncnc3s2)C1)N1CCCC1 [TCMDC-135291] | -17.95%
COc1ccc(Cl)cc1NC(=O)C(C)N1CCN(S(=O)(=O)c2ccccc2F)CC1 (stereo not drawn) [TCMDC-123567] | -51.26%
Cc1ccc(NC(=O)c2ccc3ncccc3c2)cc1OC1CCN(CCC(C)C)C1 (stereo not drawn) [TCMDC-133980] | 9.414%

Compound | % Inhibition
COC(=O)C1(NC(=O)c2ccc(-n3nc(C)c(-c4ccccc4)c3N)cc2)CCCC1 [TCMDC-134041] | 30.38%
Cc1cccc2[nH]c(-c3cccc(-c4cccc(NC(=O)NCc5ccccc5)c4)c3)nc12 [TCMDC-133159] | 13.2%
O=C(Nc1ccc(-c2nc3ccccc3[nH]2)cc1)c1ccc(N2CCOCC2)c([N+](=O)[O-])c1 [TCMDC-124372] | -1.163%
Nc1nc2ccc(S(=O)(=O)Nc3ccc(C(=O)N[C@@H](CCC(=O)O)C(=O)O)c(F)c3)cc2c(=O)[nH]1 [TCMDC-137540] | 7.521%
Nc1ccn([C@@H]2O[C@H](COC(c3ccccc3)(c3ccccc3)c3ccccc3)[C@@H](O)[C@@H]2O)c(=O)n1 [TCMDC-131864] | 13.5%
Cc1c(Br)cc2[nH]c(-c3ccc(C(=O)NC4CCN(Cc5ccccc5)CC4)cc3)nc2c1C [TCMDC-140026] | -88.51%
O=C(NCCCCN1CCC(c2ccc3c(c2OCC(O)c2ccc(Cl)cc2)CCCC3)CC1)c1ccc(-c2ccc(C(F)(F)F)cc2)cc1 (stereo not drawn) [TCMDC-138749] | 115%
O=C1c2ccc([N+](=O)[O-])cc2C(=O)N1c1ccc2[nH]ncc2c1 [TCMDC-131599] | -5.185%
Cn1cncc1-c1ccc2ncnc(Nc3ccc4c(cnn4Cc4ccccc4)c3)c2c1 [TCMDC-137781] | -8.163%
C=C[C@H]1CN2CC[C@H]1C[C@H]2[C@H](O)c1cc(/C=C/c2ccc(F)cc2)nc2ccc(OC)cc12 [TCMDC-141366] | -44.1%
COc1ccc(Br)cc1C1Nc2ccc3ccccc3c2C2=C1C(=O)CC(c1ccccc1)C2 (stereo not drawn) [TCMDC-125675] | 55.64%
Cc1ccc(F)c(NC(=O)c2c(-c3c(F)cccc3Cl)noc2C)c1 [TCMDC-125643] | -20.89%
COC(=O)c1ccc2nc(-c3ccc(C(=O)NC4CCN(Cc5ccccc5)CC4)s3)[nH]c2c1 [TCMDC-140426] | -65.59%
Cc1onc(-c2c(Cl)cccc2Cl)c1C(=O)N1CCc2cc3nccc(N4CCN5CCC[C@H]5C4)c3cc21 [TCMDC-140048] | 3.329%
Cc1ccc(Nc2nc(C)cc(N3CCN(c4ccccc4)CC3)n2)cc1 [TCMDC-125308] | -56.11%
Cc1c(OC(C)C)nc2ccccc2c1C(=O)N[C@H](c1cccc(F)c1)C1CC1 [TCMDC-135994] | -18.71%
CCCC(C)NC(=O)[C@H]1CNCCN1C(=O)CCCc1ccccc1 (stereo partly drawn) [TCMDC-141270] | 1.864%
O=C(Nc1ccc2c(ccn2C2CCCN(Cc3cc(F)cc(F)c3F)CC2)c1)c1ccco1 (stereo not drawn) [TCMDC-135087] | 26.42%
O=C(/C=C/c1ccc(Cl)c(Cl)c1)N1CCCC(CCCN2CCC(c3c[nH]c4ccccc34)CC2)C1 (stereo not drawn) [TCMDC-139505] | 18.14%
Cc1ccc(Cl)cc1N1CCN(CCCNC(=O)C2CCN(c3nc4ccccc4[nH]3)CC2)CC1 [TCMDC-124405] | 57.08%
CCNc1cc(C(=O)N[C@@H](Cc2ccccc2)[C@H](O)CNCCc2cccc(C(F)(F)F)c2)cc(N2CCCC2=O)c1 [TCMDC-134552] | -6.04%
CN1CCN=C1c1ccc(NC(=O)Nc2ccc(C3=NCCN3C)cc2)cc1 [TCMDC-137204] | 15.96%
CCN(CCO)CCCC(C)Nc1ccnc2cc(Cl)ccc12 (stereo not drawn) [TCMDC-123987] | 30.66%

Reference: publication PMC4552634, “A New Set of Chemical Starting Points with Plasmodium falciparum Transmission-Blocking Potential for Antimalarial Drug Discovery” (PLoS ONE, 2015)
